Data published in PubChem BioAssay (NCI).
Values joined by “and” are separate entries in the source; they are usually repeats but may differ in a detail not shown here. Equal entries are not always repeated. Compounds without any hit were thinned out: in the full panel of roughly 79,000, 15% have a hit. No stated cut-off is given here; in the data, active means growth inhibition above about 70%; inactive means the rest.

Columns and labels:
[1] = NCI Yeast Anticancer Drug Screen. Data for the rad50 strain (AID 155);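 further: 0% = growth of vehicle-only cultures of the same strain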; settings: S. cerevisiae rad50 strain growth inhibition, active compounds read high; at 50.0 µM unless noted
Outline: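 Yeast carrying a defined DNA repair defect were exposed to test compounds, and growth was compared with vehicle-treated controls to give percent inhibition.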

[2] = NCI Yeast Anticancer Drug Screen. Data for the mec2-1 strain (AID 157); settings: S. cerevisiae mec2-1 strain, active compounds read high; at 50.0 µM unless noted
Outline: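 Mutant yeast (mec2-1) grown with compound; growth inhibition relative to vehicle control reported.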

[3] = NCI Yeast Anticancer Drug Screen. Data for the sgs1 mgt1 strain (AID 161);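 further: 0% = growth of cultures given vehicle only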; settings: S. cerevisiae sgs1 mgt1 strain, active compounds read high; at 50.0 µM unless noted
Outline: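 Compounds are added to genetically altered yeast, and growth is compared with cultures given vehicle alone to give percent inhibition.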

[4] = NCI Yeast Anticancer Drug Screen. Data for the cln2 rad14 strain (AID 165);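 further: 0% = growth equal to vehicle treated cultures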; settings: S. cerevisiae cln2 rad14 strain, active compounds read high; at 50.0 µM unless noted
Outline: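 Readout is yeast growth inhibition versus vehicle-treated controls, using a strain with cln2 and rad14 alterations exposed to compound.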

[5] = NCI Yeast Anticancer Drug Screen. Data for the bub3 strain (AID 167); settings: S. cerevisiae bub3 mutant strain, active compounds read high; at 50.0 µM unless noted
Outline: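 Compounds were applied to a genetically altered yeast strain carrying a cell-cycle control defect. Growth inhibition was scored against vehicle-treated controls.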

[6] = NCI Yeast Anticancer Drug Screen. Data for the mlh1 rad18 strain (AID 175); settings: S. cerevisiae mlh1 rad18 strain growth inhibition, active compounds read high; at 50.0 µM unless noted
Outline: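 Genetically defined yeast (DNA repair-deficient) exposed to compounds; growth inhibition determined relative to vehicle.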

Measured: growth inhibition

O=C(O)CCSCCC(=O)O
inactive: [1] -22.8% | [2] -2.5% | [3] -29.4% | [4] -48.4% | [5] -13.6% | [6] 22.4%

CC(O)CNC(=O)C(C)(C)O (stereo unspecified)
inactive: [1] 36% | [2] 13.6% | [3] 20.7% | [4] 9.65% | [5] 21.8% | [6] 18.9%

BrC1CC2CCC1CC2 (stereo unspecified)
inactive: [1] -14.7% | [2] -6.45% | [3] -7.2% | [4] -6.8% | [5] -7.05% | [6] 16.6%

CCCCCP(=O)(O)O.[Cu+2]
inactive: [1] -41.4% | [2] -39.6% | [3] -9.9% | [4] -40% | [5] -31.6% | [6] -14.2%

CCN(CC)CC(=O)Nc1cc(Cl)ccc1OC
inactive: [1] -4% | [2] -19.8% | [3] -5.75% | [4] -35.3% | [5] 8.9% | [6] -6.25%

CCCCSc1ncnc2nc[nH]c12
inactive: [1] -38% | [2] -15.4% | [3] -9.05% | [4] -21.4% | [5] -7.45% | [6] -15.7%

Cn1c(=S)[nH]c2c(Cl)cc(Cl)cc2c1=O
inactive: [1] -40.4% | [2] -30.6% | [3] -7.1% | [4] -13.9% | [5] -27.7% | [6] -51.9%

O=C(/C=C/c1ccccc1)CSc1ncn[nH]1
inactive: [1] 10.1% | [2] 5.4% | [3] 8.7% | [4] 4.75% | [5] 19.4% | [6] -7.4%

OC1(c2nccc3ccccc23)CCN(CCc2ccccc2)CC1
inactive: [1] 46.5% | [2] 33.4% | [3] 55.8% | [4] 40.5% | [5] 17.9% | [6] 34.8%

CNC(=S)C#N
inactive: [1] -21.8% | [2] -14.4% | [3] -15.3% | [4] 11.9% | [5] -13% | [6] 0.1%

Cc1cn(C2CC(OP(=O)(O)OCC3OC(n4ccc(N)nc4=O)C(O)C3O)C(CO)O2)c(=O)[nH]c1=O (stereo unspecified)
inactive: [1] 7.55% | [2] 1.5% | [3] 8.15% | [4] 13.7% | [5] -23.6% | [6] -74.2%

CC(=O)c1ccc2c(c1)sc1ccccc12
inactive: [1] 66.9% | [2] -25.3% | [3] -6.4% | [4] -2.25% | [5] 28.5% | [6] 55.9%

Nc1c(Cl)ncnc1Nc1ccc(CCO)cc1
inactive: [1] -3.6% | [2] -9.25% | [3] 22.6% | [4] -60.3% | [5] -4.4% | [6] -8.75%

Nc1ccc2c(O)cc(S(=O)(=O)O)cc2c1
inactive: [1] 39% and 26.9% | [2] 5.1% and 0.25% | [3] 4.5% and -20.9% | [4] -29.1% and -73% | [5] 19.6% and 4.85% | [6] 3.7% and 10.4%

c1ccc(NN=Nc2ncnc3nc[nH]c23)cc1
inactive: [1] 3.35% | [2] 5.9% | [3] -2.2% | [4] -11.8% | [5] 7.7% | [6] 2.7%

c1ccc(-n2ncn[n+]2-c2ccccc2)cc1
inactive: [1] 6.55% | [2] 4.4% | [3] -0.3% | [4] 28.4% | [5] 32.8% | [6] 5.15%

C=C1OC(n2cnc3c(=N)n(O)cnc32)C2OC(C)(C)OC12 (stereo unspecified)
inactive: [1] -3.6% | [2] 4.75% | [3] 13.2% | [4] -16.4% | [5] 1.9% | [6] -16.5%

C=C[C@@]1(C)C=C2CC[C@@H]3[C@](C)(CCC[C@@]3(C)C(=O)O)[C@H]2CC1
inactive: [1] 67.5% | [2] 37.8% | [3] 31.3% | [4] 52.1% | [5] 35.1% | [6] 55.2%

CCC(SC(CC)(CC)C(=O)O)C(N)=O (stereo unspecified)
inactive: [1] -9.9% | [2] 0.05% | [3] -8.15% | [4] -23% | [5] -6% | [6] -8.1%

CCC(=O)NC(Nc1ccccc1F)(C(F)(F)F)C(F)(F)F
inactive: [1] -29.2% | [2] -18.2% | [3] -18.1% | [4] -4% | [5] -41.9% | [6] -35.9%

C=CCC1(CN(C)C)CC/C(=C\c2ccc(Cl)cc2)C1=O (stereo unspecified)
inactive: [1] 55.2% | [2] 23.6% | [3] 59.8% | [4] 42.2% | [5] 16.3% | [6] 52.5%
